According to PubChem BioAssay:
For some assays here: Entries with a potency or affinity are not part of this list. The source made the active and inactive calls. Unless noted, no rule for the calls is given here.

Assays:
[1] = antimalarial activity against Dd2 strain (AID 2302;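 active = growth inhibition above 50% at the single 2 µM test dose, taken to imply half-maximal potency below 2 µM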;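 also: 0% = DMSO untreated growth and 100% = chloroquine plus artemisinin killed control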); conditions: P. falciparum Dd2 in RBCs, LDH growth readout, 72 h; at 2 µM; stronger effect = higher value
[2] = human hepatoma cell viability loss – ATP luminescence, cytotoxicity control for P. falciparum antimalarial project, primary screen (AID 2303;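 active = inhibition above 50%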;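 also: 0% = DMSO wells and 100% = digitonin-killed cells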); conditions: HepG2 viability, 24-48 h, at 10 µM, stronger effect = higher value
[3] = target: L-lactate dehydrogenase (Plasmodium falciparum (isolate CDC / Honduras)) (UniProt Q27743); assay: PfLDH activity inhibition – cell lysate, 3D7 strain, counter-screen for P. falciparum growth inhibition project (AID 2304);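 also: 0% = vehicle and 100% = reference inhibitor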; conditions: P. falciparum 3D7 crude extract, LDH APAD/NBT absorbance; at 2 µM; stronger effect = higher value
L-lactate dehydrogenase (Plasmodium falciparum (isolate CDC / Honduras)), sequence (Q27743 whole entry, looked up): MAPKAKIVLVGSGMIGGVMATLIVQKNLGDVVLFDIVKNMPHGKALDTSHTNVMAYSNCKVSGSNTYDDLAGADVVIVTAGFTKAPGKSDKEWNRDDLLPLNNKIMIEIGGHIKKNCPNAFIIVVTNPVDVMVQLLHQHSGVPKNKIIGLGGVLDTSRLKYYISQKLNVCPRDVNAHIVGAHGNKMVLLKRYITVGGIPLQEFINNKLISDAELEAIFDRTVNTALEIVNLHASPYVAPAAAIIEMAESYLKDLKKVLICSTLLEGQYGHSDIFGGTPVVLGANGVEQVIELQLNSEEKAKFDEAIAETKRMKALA

[4] = inhibition of 3D7 malaria parasite growth – strain 3D7 (AID 2306);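 also: 0% = DMSO wells and 100% = chloroquine plus artemisinin control wells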; conditions: P. falciparum 3D7 erythrocytic growth, LDH absorbance, 72 h; at 2 µM; stronger effect = higher value
[5] = target: Calcium-dependent protein kinase 1 (Plasmodium falciparum (isolate 3D7)) (UniProt P62344); assay: PfCDPK1 kinase inhibitors, biochemical, TCAMS library (AID 1159585; cut-off not given, nearly all actives have IC50 up to about 0.98 µM;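 also: inhibitors leave more ATP so luminescence rises with inhibition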); conditions: recombinant PfCDPK1, Kinase-Glo ATP depletion luminescence
Calcium-dependent protein kinase 1 (Plasmodium falciparum (isolate 3D7)), sequence (P62344 whole entry, looked up): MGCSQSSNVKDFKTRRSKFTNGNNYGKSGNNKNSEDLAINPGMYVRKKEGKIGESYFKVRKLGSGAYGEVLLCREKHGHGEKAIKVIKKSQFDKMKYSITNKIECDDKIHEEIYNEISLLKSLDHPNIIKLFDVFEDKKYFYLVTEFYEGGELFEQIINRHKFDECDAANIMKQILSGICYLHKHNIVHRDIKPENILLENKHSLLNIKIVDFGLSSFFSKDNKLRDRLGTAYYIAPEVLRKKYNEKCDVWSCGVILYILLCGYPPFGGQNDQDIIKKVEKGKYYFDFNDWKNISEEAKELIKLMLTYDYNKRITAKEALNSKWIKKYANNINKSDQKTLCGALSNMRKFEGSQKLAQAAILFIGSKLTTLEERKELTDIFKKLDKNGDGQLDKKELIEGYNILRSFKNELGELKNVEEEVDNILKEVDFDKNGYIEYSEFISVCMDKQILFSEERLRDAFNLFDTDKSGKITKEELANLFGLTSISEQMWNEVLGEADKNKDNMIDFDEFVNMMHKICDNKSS

[6] = target: Plasmodium falciparum protein kinase 6 (PK6, PF3D7_1337100) (UniProt Q8IDW1); assay: PfPK6 kinase inhibitors, biochemical, TCAMS library (AID 1159586); conditions: recombinant PfPK6, Kinase-Glo ATP depletion luminescence
Plasmodium falciparum protein kinase 6 (PK6, PF3D7_1337100), sequence (Q8IDW1 1-305): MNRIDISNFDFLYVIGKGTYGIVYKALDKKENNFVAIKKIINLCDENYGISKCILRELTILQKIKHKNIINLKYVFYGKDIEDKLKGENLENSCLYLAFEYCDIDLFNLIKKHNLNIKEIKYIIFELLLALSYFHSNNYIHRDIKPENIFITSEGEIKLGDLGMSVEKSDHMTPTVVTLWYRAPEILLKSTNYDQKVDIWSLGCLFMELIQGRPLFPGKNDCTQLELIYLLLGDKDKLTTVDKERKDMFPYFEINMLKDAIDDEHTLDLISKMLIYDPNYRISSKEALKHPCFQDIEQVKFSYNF

[7] = target: Protein kinase 7 (PK7), Plasmodium falciparum 3D7 (PF3D7_0213400) (UniProt Q7YTF7); assay: inhibition of Plasmodium PK7 catalytic activity – biochemical, TCAMS antimalarial set, Kinase-Glo luminescence (AID 1159587); conditions: recombinant PfPK7, Kinase-Glo ATP depletion luminescence
Protein kinase 7 (PK7), Plasmodium falciparum 3D7 (PF3D7_0213400), sequence (Q7YTF7 1-343): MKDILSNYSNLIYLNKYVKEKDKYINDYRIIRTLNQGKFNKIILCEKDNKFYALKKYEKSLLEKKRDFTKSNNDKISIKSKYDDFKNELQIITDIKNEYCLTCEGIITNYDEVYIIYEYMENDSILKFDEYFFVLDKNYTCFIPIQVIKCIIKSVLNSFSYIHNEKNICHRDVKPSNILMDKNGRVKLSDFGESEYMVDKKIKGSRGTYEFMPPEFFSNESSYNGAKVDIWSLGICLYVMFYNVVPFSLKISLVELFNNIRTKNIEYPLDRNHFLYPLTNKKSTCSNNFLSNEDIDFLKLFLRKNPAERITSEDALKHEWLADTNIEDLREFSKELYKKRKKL

[8] = target: Calcium-dependent protein kinase 4 (Plasmodium falciparum (isolate 3D7)) (UniProt Q8IBS5); assay: PfCDPK4 kinase inhibitors, biochemical, TCAMS library (AID 1159588; cut-off not given, nearly all actives have IC50 up to about 0.91 µM); conditions: recombinant PfCDPK4, Kinase-Glo ATP depletion luminescence
Calcium-dependent protein kinase 4 (Plasmodium falciparum (isolate 3D7)), sequence (Q8IBS5 whole entry, looked up): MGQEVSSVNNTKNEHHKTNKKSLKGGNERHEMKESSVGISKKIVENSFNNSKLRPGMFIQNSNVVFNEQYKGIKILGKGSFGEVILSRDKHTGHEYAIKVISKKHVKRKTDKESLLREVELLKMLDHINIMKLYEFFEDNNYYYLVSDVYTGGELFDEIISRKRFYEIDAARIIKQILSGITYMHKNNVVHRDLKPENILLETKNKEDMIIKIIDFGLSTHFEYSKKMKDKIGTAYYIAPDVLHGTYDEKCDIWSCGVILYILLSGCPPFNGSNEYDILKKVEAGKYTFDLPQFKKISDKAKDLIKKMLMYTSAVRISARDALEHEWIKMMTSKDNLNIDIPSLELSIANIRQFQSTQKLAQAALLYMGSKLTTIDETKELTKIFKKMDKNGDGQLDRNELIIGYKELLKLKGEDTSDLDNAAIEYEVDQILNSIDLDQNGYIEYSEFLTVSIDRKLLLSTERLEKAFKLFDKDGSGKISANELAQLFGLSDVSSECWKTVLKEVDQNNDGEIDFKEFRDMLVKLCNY

CCN(CC)CCN(Cc1ccc(-c2ccc(C(F)(F)F)cc2)cc1)C(=O)Cn1c(CCc2cccc(F)c2F)nc(=O)c2cc(C)ccc21
active: growth inhibition [4] 95%
inactive: growth inhibition [1] 43% | inhibition [2] 19% | inhibition [3] 0% | outcome [5] | outcome [6] | outcome [7] | outcome [8]

CN(c1ccc(NC(=O)Nc2cc(C(F)(F)F)ccc2F)cc1)c1ccnc(NCCN2CCCC2)n1
active: inhibition [2] 94% | growth inhibition [4] 93%
inactive: growth inhibition [1] 1% | inhibition [3] -2% | outcome [5] | outcome [6] | outcome [7] | outcome [8]

CC1(C(=O)Nc2ccc([N+](=O)[O-])cc2O)CC2c3ccccc3C1c1ccccc12 (stereo not given)
active: growth inhibition [4] 98%
inactive: growth inhibition [1] 16% | inhibition [2] 37% | inhibition [3] 3% | outcome [5] | outcome [6] | outcome [7] | outcome [8]

Cc1ccc(C(NC(=O)Cc2ccccc2)c2ccc3cccnc3c2O)cc1 (stereo not given)
inactive: inhibition [2] 47% | inhibition [3] 6% | outcome [5] | outcome [6] | outcome [7] | outcome [8]
active: growth inhibition [1] 77% | growth inhibition [4] 94%

CC1CCN(Cc2ccc(NC(=O)c3cc4ccc5cccnc5c4[nH]3)cc2)CC1
active: growth inhibition [1] 93% | growth inhibition [4] 101%
inactive: inhibition [2] 10% | inhibition [3] -1% | outcome [5] | outcome [6] | outcome [7] | outcome [8]

Cc1ccc(-n2cc(CNCCCn3ccnc3)c(-c3cccc(C)c3)n2)cc1
active: growth inhibition [4] 99%
inactive: growth inhibition [1] 36% | inhibition [2] 9% | inhibition [3] -2% | outcome [5] | outcome [6] | outcome [7] | outcome [8]

CC(C)N1CCC(N(Cc2ccc(-c3ccc(C(F)(F)F)cc3)cc2)C(=O)Cn2c(CCc3cccc(F)c3F)cc(=O)c3c2CCC3)CC1
inactive: inhibition [2] 30% | inhibition [3] -7% | outcome [5] | outcome [6] | outcome [7] | outcome [8]
active: growth inhibition [1] 62% | growth inhibition [4] 100%

CC1CCN(CC[C@H]2CCCN2S(=O)(=O)c2cccc(NC(=O)Nc3ccc(C(F)(F)F)cc3)c2)CC1
inactive: growth inhibition [1] 41% | inhibition [2] 12% | inhibition [3] 2% | outcome [5] | outcome [6] | outcome [7] | outcome [8]
active: growth inhibition [4] 100%

CCOC(=O)N1NC(=O)N(c2ccccc2)C1(c1ccccc1)c1ccccc1
active: growth inhibition [1] 82% | growth inhibition [4] 96%
inactive: inhibition [2] 5% | inhibition [3] 6% | outcome [5] | outcome [6] | outcome [7] | outcome [8]

O=c1cc(NCCC(CNCCc2ccccc2)NCc2cc(Br)cc(Br)c2)[nH]c2ccccc12 (stereo not given)
active: growth inhibition [4] 98%
inactive: growth inhibition [1] 47% | inhibition [2] 3% | inhibition [3] -6% | outcome [5] | outcome [6] | outcome [7] | outcome [8]

CCCCCn1c(Sc2ccc(C#N)c([N+](=O)[O-])c2)nnc1-c1cccs1
inactive: growth inhibition [1] 38% | inhibition [2] 19% | inhibition [3] -1% | outcome [5] | outcome [6] | outcome [7] | outcome [8]
active: growth inhibition [4] 91%

O=C(/C=C/c1ccc(Cl)c(Cl)c1)NCCCCCN1CCC(n2c(=O)[nH]c3ccccc32)CC1
inactive: growth inhibition [1] -1% | inhibition [2] 38% | inhibition [3] 2% | outcome [5] | outcome [6] | outcome [7] | outcome [8]
active: growth inhibition [4] 97%

O=C(NC1CCC(CCN2Cc3cccc(F)c3C2)CC1)c1cccc(-c2cccnc2)c1 (stereo not given)
inactive: inhibition [2] 16% | inhibition [3] -2% | outcome [5] | outcome [6] | outcome [7] | outcome [8]
active: growth inhibition [1] 82% | growth inhibition [4] 98%

O=C(/C=C/c1ccc(Cl)c(Cl)c1)NCCCCCCN1CCN(C(=O)Nc2ccc(F)c(Cl)c2)CC1
active: growth inhibition [4] 86%
inactive: growth inhibition [1] 2% | inhibition [2] 40% | inhibition [3] -7% | outcome [5] | outcome [6] | outcome [7] | outcome [8]

Cc1cc(N(C)C)nc(Nc2ccc(NC(=O)c3c(F)cccc3F)cc2)n1
active: inhibition [2] 50% | growth inhibition [4] 94%
inactive: growth inhibition [1] 45% | inhibition [3] -1% | outcome [5] | outcome [6] | outcome [7] | outcome [8]

CN1CCN(Cc2cc3cc(NC(=O)/C=C/c4cccc(Cl)c4)ccc3s2)CC1
inactive: inhibition [3] 1% | outcome [5] | outcome [6] | outcome [7] | outcome [8]
active: growth inhibition [1] 72% | inhibition [2] 54% | growth inhibition [4] 100%

CN1CCN(Cc2cccc(-c3ccc4c(Nc5ccc(Oc6cccnc6)cc5)ccnc4c3)c2)CC1
inactive: inhibition [2] 15% | inhibition [3] 0% | outcome [5] | outcome [6] | outcome [7] | outcome [8]
active: growth inhibition [1] 100% | growth inhibition [4] 100%

Oc1ccc(CCNc2nc(NCc3ccccc3-c3ccc(C(F)(F)F)cc3)nc(NC3CCNCC3)n2)cc1
inactive: growth inhibition [1] 2% | inhibition [2] 12% | inhibition [3] 4% | outcome [5] | outcome [6] | outcome [7] | outcome [8]
active: growth inhibition [4] 97%

CCN1CCC(N(Cc2ccc(-c3ccc(C(F)(F)F)cc3)o2)C(=O)Cn2c(CCc3cccc(F)c3F)nc(=O)c3ccccc32)CC1
inactive: inhibition [2] 45% | inhibition [3] -1% | outcome [5] | outcome [6] | outcome [7] | outcome [8]
active: growth inhibition [1] 88% | growth inhibition [4] 91%

OC1(c2ccccc2)c2cc(Cl)ccc2OC1c1nc2c(Cl)ccc(Cl)c2o1 (stereo not given)
active: growth inhibition [1] 89% | growth inhibition [4] 98%
inactive: inhibition [2] 7% | inhibition [3] -6% | outcome [5] | outcome [6] | outcome [7] | outcome [8]

COc1cc2nc(N3CCC(CNC(=O)c4ccc(-c5ccc(C#N)cc5C)cc4)CC3)nc(N)c2cc1OC
inactive: inhibition [2] 28% | inhibition [3] -4% | outcome [5] | outcome [6] | outcome [7] | outcome [8]
active: growth inhibition [1] 99% | growth inhibition [4] 101%

Cc1ccc(NC(=O)NC2CCN(CCC(NC(=O)Cc3ccccc3)c3ccc(Cl)c(Cl)c3)CC2)cc1 (stereo not given)
inactive: growth inhibition [1] 2% | inhibition [2] 16% | inhibition [3] -1% | outcome [5] | outcome [6] | outcome [7] | outcome [8]
active: growth inhibition [4] 100%

COc1ccc(Cn2c(Nc3cccc(C(F)(F)F)c3)nc3ccc(C(=O)NCCN4CCCC4)cc32)cc1Cl
active: growth inhibition [4] 100%
inactive: growth inhibition [1] 6% | inhibition [2] 14% | inhibition [3] 2% | outcome [5] | outcome [6] | outcome [7] | outcome [8]

CCN(CC)CCCC(C)Nc1c(-c2ccc(OC)cc2)cnc2ccccc12 (stereo not given)
active: growth inhibition [4] 93%
inactive: growth inhibition [1] 38% | inhibition [2] 3% | inhibition [3] -6% | outcome [5] | outcome [6] | outcome [7] | outcome [8]

NC1=NC2(CCCCC2)N(OCCCOc2cccc3ccccc23)C(N)=N1
active: growth inhibition [1] 96% | inhibition [2] 67% | growth inhibition [4] 95%
inactive: inhibition [3] -2% | outcome [5] | outcome [6] | outcome [7] | outcome [8]

CC(C)c1ccc(CN2CCC(CNC(=O)c3cc(-c4cccc(Cl)c4)cs3)C2)cc1 (stereo not given)
active: growth inhibition [4] 99%
inactive: growth inhibition [1] 43% | inhibition [2] 42% | inhibition [3] 1% | outcome [5] | outcome [6] | outcome [7] | outcome [8]

CN(C)CCn1c(N)c(-c2nc3ccccc3s2)c2nc(C#N)c(C#N)nc21
active: growth inhibition [4] 94%
inactive: growth inhibition [1] 40% | inhibition [2] 4% | inhibition [3] -7% | outcome [5] | outcome [6] | outcome [7] | outcome [8]

Cc1cc(NC(=O)Nc2ccc(C(C)(C)C)cc2)c2ccccc2n1
inactive: inhibition [2] -3% | inhibition [3] 5% | outcome [5] | outcome [6] | outcome [7] | outcome [8]
active: growth inhibition [1] 57% | growth inhibition [4] 101%

Cc1ccc(O)c(CN2CCCC(COC(c3ccc(F)cc3)c3ccc(F)cc3)C2)c1 (stereo not given)
active: growth inhibition [1] 98% | growth inhibition [4] 98%
inactive: inhibition [2] 19% | inhibition [3] 0% | outcome [5] | outcome [6] | outcome [7] | outcome [8]

Cc1cc(NN=Cc2ccccc2Cl)c2ccc(F)cc2n1
inactive: inhibition [2] 6% | inhibition [3] -4% | outcome [5] | outcome [6] | outcome [7] | outcome [8]
active: growth inhibition [1] 100% | growth inhibition [4] 101%

CCN1CCN(c2ccc(Nc3ccnc4ccc(Br)cc34)cc2)CC1
active: growth inhibition [1] 86% | growth inhibition [4] 98%
inactive: inhibition [2] 37% | inhibition [3] 2% | outcome [5] | outcome [6] | outcome [7] | outcome [8]

Fc1ccc(Nc2ccnc3cc(-c4ccc(CNCCN5CCOCC5)o4)ccc23)c(Cl)c1
inactive: inhibition [2] 34% | inhibition [3] -1% | outcome [5] | outcome [6] | outcome [7] | outcome [8]
active: growth inhibition [1] 99% | growth inhibition [4] 100%

CN(c1ccccc1C(=O)Nc1cc(Cl)ccc1Oc1ccccc1)S(=O)(=O)c1ccccc1
active: growth inhibition [4] 99%
inactive: growth inhibition [1] 42% | inhibition [2] 47% | inhibition [3] 7% | outcome [5] | outcome [6] | outcome [7] | outcome [8]

CCCCCCCN1CC[C@@H](CCCc2ccnc3ccc(OCCCCN=C(N)NO)cc23)[C@@H](CC)C1
inactive: growth inhibition [1] 39% | inhibition [2] 27% | inhibition [3] 2% | outcome [5] | outcome [6] | outcome [7] | outcome [8]
active: growth inhibition [4] 90%

O=C(Nc1cccc(F)c1)NC1CCN(CCCCCNC(=O)[C@@H]2C[C@H]2c2ccc(Cl)c(Cl)c2)CC1
inactive: growth inhibition [1] 12% | inhibition [2] 41% | inhibition [3] 4% | outcome [5] | outcome [6] | outcome [7] | outcome [8]
active: growth inhibition [4] 101%

COc1cccc(C(=O)NCCc2cccc(Cl)c2)c1Oc1ccccc1
inactive: inhibition [2] 28% | inhibition [3] -1% | outcome [5] | outcome [6] | outcome [7] | outcome [8]
active: growth inhibition [1] 90% | growth inhibition [4] 97%

O=C(/C=C/c1ccc(Cl)c(Cl)c1)NCCC(CN1CCC(c2c[nH]c3ccccc23)CC1)c1ccccc1 (stereo not given)
active: inhibition [2] 84% | growth inhibition [4] 100%
inactive: growth inhibition [1] 42% | inhibition [3] -6% | outcome [5] | outcome [6] | outcome [7] | outcome [8]

Cc1nn(-c2cccc(C(F)(F)F)c2)c2sc(C(=O)NC3CCN(C(C)C)CC3)cc12
active: inhibition [2] 98% | growth inhibition [4] 94%
inactive: growth inhibition [1] 20% | inhibition [3] -4% | outcome [5] | outcome [6] | outcome [7] | outcome [8]

O=C(N[C@@H](CC1CCCCC1)C(=O)NC1CCCc2ccccc21)c1ccc(O)c(-c2ccc(Cl)c(Cl)c2)c1 (stereo not given in full)
inactive: inhibition [2] 1% | inhibition [3] -3% | outcome [5] | outcome [6] | outcome [7] | outcome [8]
active: growth inhibition [1] 99% | growth inhibition [4] 98%

CNCCNCc1ccc(-c2ccc(-c3nc4ccc(C(F)(F)F)cc4[nH]3)s2)cc1
inactive: inhibition [2] 30% | inhibition [3] -2% | outcome [5] | outcome [6] | outcome [7] | outcome [8]
active: growth inhibition [1] 100% | growth inhibition [4] 99%
